{"source": "PubChem BioAssay (Tox21)", "note": "Records with an inconclusive call do not appear. Calls of active or inactive are those of the source. The call rests on the fitted dose curve; in most records, active means well fitted activation curve with a large enough effect in the repeat runs; inconclusive means weak or mixed curves; inactive means flat fitted curve, though single readings scatter. On the % scale 0 is the no-effect control and ±100 the full control effect; potency means the concentration at half of the fitted maximal effect."}
{"assay": "Caspase-3/7 induction in HepG2 cells by small molecules, qHTS assay (AID 1346978); further: nearly all actives have a fitted effect of over 15% in size", "conditions": "HepG2 caspase-3/7 activation, Caspase-Glo luminescence, 17 h; series mostly up to 92.4 µM; caspase activation: at the top concentration", "source_text": "National Center for Advancing Translational Sciences [NCATS] NIH Chemical Genomics Center [NCGC] U.S. Environmental Protection Agency [EPA] National Institutes of Environmental Health Sciences [NIEHS] National Toxicology Program [NTP] Assay overview: Apoptosis is a process of programmed cell death and plays a central role in the development of multicellular organisms. It is a highly regulated process and induces cell death by activating caspases, which are the members of cysteine aspartic acid-specific protease (caspase) family. Caspases involved in apoptosis are classified by their mechanism of action as initiator caspases (caspase-2, -8, -9 and -10) and executioner caspases (caspase-3, -6, and -7). Inhibition of apoptosis results in number of cancers, autoimmune diseases, inflammatory diseases and viral infection. To identify small molecule compounds that induce apoptosis, a homogeneous, luminescent Caspase-Glo 3/7 assay was used. Wild type HepG2 cells were used to screen Tox21 libraries for identifying caspase-3/7 activity inducers.\nAssay Protocol Summary: HepG2 cells were dispensed at 2,000 per well in 5uL of culture medium into white solid bottom 1536-well plates (Corning Life Sciences, Corning, NY) using a Multidrop Combi (Thermo Scientific, Waltham, MA) dispenser. The assay plates were incubated at 37 C and 5% CO2 for 5hr, and then 23nL of compounds dissolved in DMSO and positive control were transferred using a Pintool station (Wako, San Diego, CA). The assay plates were incubated at 37C and 5% CO2 for 17hr. For caspase-3/7 activity read, 4uL of Caspase-Glo 3/7 reagent (Promega Corporation, Madison, WI) was added to each well of the assay plates using Flying Reagent Dispenser (FRD, Aurora Discovery, San Diego, CA) and incubated the assay plates at room temperature for 30min. The luminescence signal was quantified using a ViewLux plate reader (Perkin Elmer, Shelton, CT)."}
{"smiles": "CC[C@H](NC(=O)c1cc(F)ccc1NS(=O)(=O)c1cccc2cccnc12)c1ccccc1", "caspase activation": "1.35% (inactive)"}
{"smiles": "O=C(Nc1ccccc1)Nc1ccccc1", "caspase activation": "-9.59% (inactive)"}
{"smiles": "Cc1ccc(/C=N/n2c(-c3ccccc3)csc2=S)cc1", "caspase activation": "0.0143% [at 42.5 µM] (inactive)"}
{"smiles": "Nc1ccc(C(=O)OCCCOC(=O)c2ccc(N)cc2)cc1", "caspase activation": "-1.87% (inactive)"}
{"smiles": "CCOC(=O)/C=C/C(=O)O", "caspase activation": "0.102% (inactive)"}
{"smiles": "CCOC(=O)[C@@H](C)Oc1ccc(Oc2nc3ccc(Cl)cc3o2)cc1", "caspase activation": "-3.23% (inactive)"}
{"smiles": "C=CC(=C)CCCC(C)(C)OC(C)=O", "caspase activation": "0.331% (inactive)"}
{"smiles": "Nc1nccs1", "caspase activation": "0.626% (inactive)"}
{"smiles": "Fc1ccccc1[C@@H](F)COC1CCC(Nc2ncnc3[nH]ncc23)CC1", "note": "(stereo not given in full)", "caspase activation": "-5.77% (inactive)"}
{"smiles": "CCCCCCCCCCCC(=O)[O][Sn]([CH2]CCC)([CH2]CCC)[O]C(=O)CCCCCCCCCCC", "caspase activation": "-0.648% [at 42.5 µM] (inactive)"}
{"smiles": "COCC(O)CO", "note": "(stereo not given)", "caspase activation": "1.29% (inactive)"}
{"smiles": "C1COCO1", "caspase activation": "0.362% (inactive)"}
{"smiles": "CC1=C(C=O)C(C)(C)CCC1", "caspase activation": "0.354% (inactive)"}
{"smiles": "COc1cc2c(N3CCN(C(=O)Nc4ccc(OC(C)C)cc4)CC3)ncnc2cc1OCCCN1CCCCC1", "caspase activation": "1.28% [at 42.5 µM] (inactive)"}
{"smiles": "CCCCCCCCSCCO", "caspase activation": "1.68% (inactive)"}
{"smiles": "O=S(=O)(c1ccccc1)c1ccc(Cl)cc1", "caspase activation": "-2.54% (inactive)"}
{"smiles": "CC(C)(C)C(=O)O", "caspase activation": "0.891% (inactive)"}
{"smiles": "CCCC(=O)O[C@]1(C(=O)COC(=O)CC)CC[C@H]2[C@@H]3CCC4=CC(=O)CC[C@]4(C)[C@H]3[C@@H](O)C[C@@]21C", "caspase activation": "-2.33% [at 19 µM] (inactive)"}
{"smiles": "O=C(O)Cc1ccc(-c2ccccc2)cc1", "caspase activation": "-9.94% [at 42.5 µM] (inactive)"}
{"smiles": "CC1=CC(O)CC(C)(C)C1", "note": "(stereo not given)", "caspase activation": "-0.286% (inactive)"}
{"smiles": "CC1=C(/C=C/C(C)=C\\C=C\\C(C)=C\\C(=O)O)C(C)(C)CCC1", "caspase activation": "2.93% (inactive)"}
{"smiles": "CCC(C(=O)OCCOCCN(CC)CC)c1ccccc1", "note": "(stereo not given)", "caspase activation": "0.0036% [at 42.5 µM] (inactive)"}
{"smiles": "C=CC(C)(C)CC(=O)OC", "caspase activation": "-2.3% (inactive)"}
{"smiles": "CC1=CC(=O)CC(C)(C)C1(O)/C=C/C(C)=C\\C(=O)O", "note": "(stereo not given)", "caspase activation": "-0.303% (inactive)"}
{"smiles": "CC(=N\\O)/C(C)=N/O", "caspase activation": "-2.89% (inactive)"}
{"smiles": "CCCOCCOCCO", "caspase activation": "-0.0253% (inactive)"}
{"smiles": "CCCCC(CC)CNCC(CC)CCCC", "note": "(stereo not given)", "caspase activation": "-0.461% (inactive)"}
{"smiles": "Cc1cc2nc3ccc(=[N+](C)C)cc-3sc2cc1N", "caspase activation": "-6.25% [at 42.5 µM] (inactive)"}
{"smiles": "C/C(=N/NC(=O)c1ccncc1)C(=O)O", "caspase activation": "1.42% [at 42.5 µM] (inactive)"}
{"smiles": "CCc1nn(CCCN2CCN(c3cccc(Cl)c3)CC2)c(=O)n1CCOc1ccccc1", "caspase activation": "-1.7% [at 42.5 µM] (inactive)"}
{"smiles": "C[Si]1(C)O[Si](C)(C)O[Si](C)(C)O1", "caspase activation": "0.259% (inactive)"}
{"smiles": "O=C(N/N=C/c1ccc([N+](=O)[O-])o1)c1ccc(O)cc1", "caspase activation": "-6.09% [at 42.5 µM] (inactive)"}
{"smiles": "CO/N=C1\\CN(c2nc3c(cc2F)c(=O)c(C(=O)O)cn3C2CC2)CC1CN", "note": "(stereo not given)", "caspase activation": "-0.521% [at 42.5 µM] (inactive)"}
{"smiles": "O=C(CCCCCCC(=O)Nc1ccccc1)NO", "Potency": "4.22 µM (active)"}
{"smiles": "O=C(O)c1cccc(O)c1", "caspase activation": "-1.92% (inactive)"}
{"smiles": "O=C(O)c1c(O)c(-c2ccccc2)nc2ccccc12", "caspase activation": "-0.692% [at 42.5 µM] (inactive)"}
{"smiles": "CC(COc1ccc(C(C)(C)C)cc1)OS(=O)OCCCl", "note": "(stereo not given)", "caspase activation": "-6.72% (inactive)"}
{"smiles": "OCCSc1ccccc1", "caspase activation": "0.58% (inactive)"}
{"smiles": "Cc1cnc(C)c(C)n1", "caspase activation": "0.869% (inactive)"}
{"smiles": "Cc1ccc(S(=O)(=O)NC2CCCCC2)cc1", "caspase activation": "-0.669% (inactive)"}
